Screening data from PubChem.
ELG1 repair inh: ELG1-dependent DNA repair inhibition; HEK293T ELG1-luciferase reporter, luminescence, 16 h; DNA damage induced by 5-fluorouridine; 330,000 compounds, 2.3% hits; AID 504467; Potency, µM (doses to about 46.1 µM), hits mostly inhibitors; further: nearly all actives have a fitted effect of over 55% in size
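Quantitative HTS, concentration-response format. 2,000 cells/well co-treated with 5-fluorouridine and compound, 16 hr in 5% CO2 at 37 °C; ONE-Glo luminescence read after 30 min.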
KB-V1 cytotox: KB-V1 MDR subline cytotoxicity; KB-V1 MDR cells viability, CellTiter-Glo, 72 h; Potency, µM (doses to about 46.1 µM), usual class: cytotoxic; 400,000 compounds, 3.4% hits; further: nearly all actives have a fitted effect of over 60% in size
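Cells of the MDR subline KB-V1 are plated, dosed with compound at multiple concentrations, and incubated 72 h at 37 degrees C; CellTiter-Glo is then added and luminescence read after 10 min.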
SW480 rerep: inducers of DNA re-replication in SW480 colon cancer cells; SW480 DNA re-replication, Hoechst DNA content imaging, 48 h; Potency, µM (highest dose often 46.1 µM), hits mostly activators; 340,000 compounds, 1.8% hits; AID 624297; further: nearly all actives have a fitted effect of over 55% in size
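SW480 cells exposed to compounds for 48 hr at 37 C, 5% CO2, then Hoechst-stained 40 min. Nuclear DNA content imaged by fluorescence scanning (405 nm excitation, 500-530 nm emission); re-replication scored as increased high-intensity nuclei.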
MCF10A rerep: induces DNA re-replication in MCF 10a normal breast cells. AID 624296. Potency, µM (doses to about 46.1 µM), usual class: activators. 350,000 compounds, 2.9% hits. MCF 10A DNA re-replication, Hoechst nuclear intensity, 48 h; further: nearly all actives have a fitted effect of over 50% in size
KB-3-1 tox: KB-3-1 parental cell cytotoxicity | 400,000 compounds, 1.4% hits | Potency, µM (titrated, usually from 46.1 µM), most hits filed as cytotoxic | KB-3-1 viability, CellTiter-Glo ATP luminescence, 72 h | AID 1347075; further: nearly all actives have a fitted effect of over 60% in size
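Using CellTiter-Glo luminescence, growth of non-resistant KB-3-1 adenocarcinoma cells is assessed 72 h after pin-tool compound addition at 37 °C. Normalized responses across the concentration series yield fitted curves.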
Large screens that a line does not name were inactive. Shown are actives, neighbours in structure and some others; about 8.1% of the full set was active somewhere. The call rests on the fitted dose curve; in most records, active means well fitted curve in the direction sought with a large enough effect; inconclusive means small, poorly fitted or top-dose-only effect, or another doubt; inactive means no such curve, though single readings can be large; an effect the other way counts as inactive or inconclusive.

CC1CCC2(CC1)NC(=O)N(CC(=O)c1ccc(Cl)s1)C2=O (stereo not drawn)	none
COC(=O)c1nc(-c2ccccc2)oc1N(C)C	KB-V1 cytotox 16.4µM
COCCC(=O)N1CCC(Oc2ccc(C(=O)NCCSC)cc2)CC1	none
N/C(=N/OC(=O)c1cccc([N+](=O)[O-])c1)c1cccc([N+](=O)[O-])c1	ELG1 repair inh inconclusive, MCF10A rerep inconclusive, KB-3-1 tox inconclusive
COc1cccc(OC)c1NC(=O)Cc1nn(C)c(=O)c2ccccc12	none
COc1cc(C(=O)Nc2nc3ccccc3s2)ccc1OCc1c(C)noc1C	ELG1 repair inh inconclusive, SW480 rerep 16µM, MCF10A rerep inconclusive, KB-3-1 tox inconclusive
Cc1ccc(N2CC(=O)Nc3c(sc4nc(C)cc(C)c34)C2=O)cc1	ELG1 repair inh 23.1µM
COc1ccc(C(=O)N=c2sc3cc(Cl)ccc3n2C)cc1	KB-V1 cytotox inconclusive (no result: ELG1 repair inh, SW480 rerep, MCF10A rerep)
Cc1c(Cl)ccc2c(C(O)CBr)cc(-c3ccccc3)nc12 (stereo not drawn)	SW480 rerep inconclusive, MCF10A rerep 20.6µM (no result: ELG1 repair inh)
CCOC(=O)c1c(C)c(C(=O)NCc2ccco2)c(C)n1Cc1ccccc1	KB-V1 cytotox 4.11µM
CC(=O)N1CCc2c(sc(NC(=O)Cc3ccc(F)cc3)c2C#N)C1	ELG1 repair inh inconclusive
CCC(=O)Nc1ccc2nc(SCc3ccc(C)cc3)sc2c1	none (no result: ELG1 repair inh, SW480 rerep, MCF10A rerep)
N=C1SCC(=O)N1c1ncc(Cc2ccccc2Cl)s1	ELG1 repair inh inconclusive, SW480 rerep inconclusive, MCF10A rerep 18.4µM
O=C(Cc1ccccc1)NC(c1ccco1)c1cc(Cl)c2cccnc2c1O (stereo not drawn)	none (no result: ELG1 repair inh, SW480 rerep, MCF10A rerep)
CN(c1ccccc1)S(=O)(=O)c1cccc(NC(=O)Cn2cnc3ccccc3c2=O)c1	ELG1 repair inh inconclusive, KB-V1 cytotox 23µM, KB-3-1 tox inconclusive
COc1cccc(CNc2nc(NC(C)C)nc3ccsc23)c1OC	none (no result: ELG1 repair inh, SW480 rerep, MCF10A rerep)
CC(C)NC(=O)c1ccc2c3n(nc2c1)-c1ccccc1CO3	ELG1 repair inh inconclusive, KB-V1 cytotox 5.8µM, KB-3-1 tox inconclusive
Cc1ccc(NC(=O)C2CCCN(c3ncccn3)C2)cc1F (stereo not drawn)	ELG1 repair inh inconclusive, KB-V1 cytotox 16µM
COCCCN1C(=O)C(CC(=O)NCCCCc2ccccc2)CC(C(=O)N(C(C)C)C(C)C)=C1C (stereo not drawn)	none (no result: ELG1 repair inh, SW480 rerep, MCF10A rerep)
COc1ccc(-c2noc(C3CCCN(S(=O)(=O)c4cccc(Cl)c4)C3)n2)cc1OC (stereo not drawn)	ELG1 repair inh inconclusive, KB-V1 cytotox 5.2µM, MCF10A rerep inconclusive, KB-3-1 tox inconclusive
CC(C)Cc1ccc(-c2cc3nc(NCCCn4ccnc4)ccn3n2)cc1	none (no result: ELG1 repair inh, SW480 rerep, MCF10A rerep)
COc1ccc(-c2cnc(C)o2)cc1S(=O)(=O)Nc1ccc(F)cc1F	none (no result: ELG1 repair inh, SW480 rerep, MCF10A rerep)
COc1cccc(NC(=O)CN(C)C(=O)/C=C/c2ccc3ccccc3n2)c1	none
COC(=O)C1CCN(C(=O)COC(=O)c2cccc(NS(=O)(=O)c3ccccc3)c2)CC1	none
CN(CC(=O)Nc1ccc(F)c(F)c1F)C(=O)CN1C(=O)C2CCCCC2C1=O (stereo not drawn)	none
CCn1c(CNc2ccc(F)cc2)nnc1SCC(=O)Nc1ccc(OC)cc1OC	KB-V1 cytotox inconclusive
COC(=O)CCC(C)C1CCC2C3CCC4CC(O)CCC4(C)C3=CC(=O)C12C (stereo not drawn)	none (no result: ELG1 repair inh)
COc1ccccc1N1CCN(C(=O)c2oc3ccc(Br)cc3c2C)CC1	ELG1 repair inh inconclusive, KB-V1 cytotox 13µM, SW480 rerep inconclusive, MCF10A rerep 16.4µM, KB-3-1 tox 10.3µM
CCCNC(=S)Nc1ccc(Oc2ccccc2)cc1	KB-V1 cytotox 18.4µM, SW480 rerep inconclusive, KB-3-1 tox inconclusive
COc1ccc(NC(=O)CSc2nnc3scc(-c4ccc(Cl)cc4)n23)cc1	none (no result: ELG1 repair inh, SW480 rerep, MCF10A rerep)
Cc1cc(C)c(C(=O)/C=C/c2ccc(C(C)C)cc2)c(=O)[nH]1	ELG1 repair inh 20.6µM, KB-V1 cytotox 16.4µM, SW480 rerep inconclusive, MCF10A rerep 13µM
CCOC(=O)c1c(N)c2cc([N+](=O)[O-])ccc2n1C	KB-V1 cytotox inconclusive
CCOC(=O)c1c(-c2ccc(F)cc2)csc1NC(=O)CCN1CCOCC1	KB-V1 cytotox 14.6µM
O=C(O)c1ccc(CS(=O)c2cccc(C(F)(F)F)c2)o1 (stereo not drawn)	ELG1 repair inh 10µM, KB-V1 cytotox inconclusive
CC(=O)N1CCCC1c1nc2ccccc2n1Cc1cccc(Cl)c1 (stereo not drawn)	none (no result: ELG1 repair inh, SW480 rerep, MCF10A rerep)
COc1ccc(S(=O)(=O)c2c(Nc3c(C)cccc3C)sc(C(=O)c3ccc(F)cc3)c2N)cc1	KB-V1 cytotox inconclusive, KB-3-1 tox 5.8µM (no result: ELG1 repair inh, SW480 rerep, MCF10A rerep)
O=C(NCc1ccc(Cl)cc1)c1ccc(OCC2CCCO2)cc1 (stereo not drawn)	ELG1 repair inh inconclusive, KB-V1 cytotox 16.4µM
O=C(c1ccco1)N1CCN(c2nc(C(F)(F)F)nc3c2nnn3Cc2ccccc2)CC1	ELG1 repair inh inconclusive, KB-V1 cytotox 2.3µM, KB-3-1 tox inconclusive
CC1=C(C(=O)N(C(C)C)C(C)C)CC(CC(=O)NCc2cccs2)C(=O)N1CCCN1CCCC1=O (stereo not drawn)	none (no result: ELG1 repair inh, SW480 rerep, MCF10A rerep)
Nc1ccc2nc(SCC(=O)c3ccccc3)sc2c1	ELG1 repair inh inconclusive
O=C(c1ccc(Cl)c(S(=O)(=O)N2CCCCCC2)c1)N1CCN(c2ccccn2)CC1	ELG1 repair inh 20.6µM
CN(C)CCCN(C(=O)c1cc2cc([N+](=O)[O-])ccc2s1)c1nc2cc3c(cc2s1)OCCO3	ELG1 repair inh inconclusive, KB-V1 cytotox 18µM, SW480 rerep 10µM, MCF10A rerep inconclusive, KB-3-1 tox inconclusive
O=C1CN(C(=O)c2ccccc2[N+](=O)[O-])C(c2ccccc2)c2cc(Br)ccc2N1 (stereo not drawn)	ELG1 repair inh 18µM
COc1cc(Cn2c3ccc(NC(=O)CCc4cccnc4)cc3c(=O)n2C)ccc1F	none (no result: ELG1 repair inh, SW480 rerep, MCF10A rerep)
COc1ccc(C(CC(=O)c2ccccc2)CC(=O)c2ccccc2)cc1OC	ELG1 repair inh inconclusive
COCc1cc(CNC(=O)C2CCC(=O)N(Cc3cccc(OC)c3)C2)[nH]n1 (stereo not drawn)	none
CC(Oc1ccc(F)cc1)C(=O)Nc1nc(-c2ccccn2)cs1 (stereo not drawn)	ELG1 repair inh inconclusive, MCF10A rerep 3.3µM, KB-3-1 tox inconclusive
CCn1cc(C(=O)NCc2cccnc2)c(=O)c2cc(F)c(N3CCN(C(=O)c4ccco4)CC3)cc21	ELG1 repair inh 21µM, KB-3-1 tox inconclusive
Cc1ccc2[nH]c(C)cc(=S)c2c1	KB-V1 cytotox inconclusive, SW480 rerep 20.6µM, MCF10A rerep 23.1µM, KB-3-1 tox inconclusive
Cc1ccc2nc(C3CCCCC3)c(Cc3ccccc3)n2c1	KB-3-1 tox inconclusive (no result: ELG1 repair inh, SW480 rerep, MCF10A rerep)
